In the library only some 7.2% were active in any assay of this set; here they are far more common.
FLuc inh-1: Firefly luciferase inhibition profiling of diverse chemical library using quantitative high-throughput screening; purified P. pyralis luciferase, luminescence, biochemical; actives 2.5% (n = 76,000); Potency, µM (highest dose often 115 µM), actives largely listed as inhibitors; note: % is set by controls: 0 for no effect and ±100 for the full control effect; nearly all actives have a fitted effect of over 65% in size
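Luminescence read by CCD imaging after purified firefly luciferase (10nM final) was added to substrate buffer holding 10uM D-luciferin and 10uM ATP, pH 7.5, pre-dosed with compound.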
NIH3T3 tox: Cytotoxic Profiling in NIH 3T3 Cell Line of Diverse Libraries Using Quantitative High-Throughput Screening; NIH 3T3 viability, CellTiter-Glo ATP luminescence, 48-72 h; Potency, µM (titrated, usually from 96.7 µM), inactives show top-dose activity change, negative = cytotoxicity, usual class: inhibitors; actives 4.3% (n = 94,000); note: % is set by controls: 0 for no effect and ±100 for the full control effect; nearly all actives have a fitted effect of over 55% in size
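Mouse fibroblast NIH 3T3 cells, 400 per well, received compound via pintool and were incubated for 48 or 72 hr prior to CellTiter-Glo ATP luminescence measurement.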
hNpr1 antagonist: Natriuretic polypeptide receptor (hNpr1) antagonism - Primary qHTS; Atrial natriuretic peptide receptor 1 (Homo sapiens), P16066; Potency, µM (series often up to 46.3 µM), inactives show at the top dose activity change, negative = inhibition, usual class: inhibitors; actives 1.6% (n = 76,000); HEK293 hNpr1 GloSensor cGMP, ANP-stimulated luminescence; calls by dose curve; note: % is set by controls: 0 for no effect and ±100 for the full control effect; nearly all actives have a fitted effect of over 60% in size
Target sequence (P16066 whole entry, looked up): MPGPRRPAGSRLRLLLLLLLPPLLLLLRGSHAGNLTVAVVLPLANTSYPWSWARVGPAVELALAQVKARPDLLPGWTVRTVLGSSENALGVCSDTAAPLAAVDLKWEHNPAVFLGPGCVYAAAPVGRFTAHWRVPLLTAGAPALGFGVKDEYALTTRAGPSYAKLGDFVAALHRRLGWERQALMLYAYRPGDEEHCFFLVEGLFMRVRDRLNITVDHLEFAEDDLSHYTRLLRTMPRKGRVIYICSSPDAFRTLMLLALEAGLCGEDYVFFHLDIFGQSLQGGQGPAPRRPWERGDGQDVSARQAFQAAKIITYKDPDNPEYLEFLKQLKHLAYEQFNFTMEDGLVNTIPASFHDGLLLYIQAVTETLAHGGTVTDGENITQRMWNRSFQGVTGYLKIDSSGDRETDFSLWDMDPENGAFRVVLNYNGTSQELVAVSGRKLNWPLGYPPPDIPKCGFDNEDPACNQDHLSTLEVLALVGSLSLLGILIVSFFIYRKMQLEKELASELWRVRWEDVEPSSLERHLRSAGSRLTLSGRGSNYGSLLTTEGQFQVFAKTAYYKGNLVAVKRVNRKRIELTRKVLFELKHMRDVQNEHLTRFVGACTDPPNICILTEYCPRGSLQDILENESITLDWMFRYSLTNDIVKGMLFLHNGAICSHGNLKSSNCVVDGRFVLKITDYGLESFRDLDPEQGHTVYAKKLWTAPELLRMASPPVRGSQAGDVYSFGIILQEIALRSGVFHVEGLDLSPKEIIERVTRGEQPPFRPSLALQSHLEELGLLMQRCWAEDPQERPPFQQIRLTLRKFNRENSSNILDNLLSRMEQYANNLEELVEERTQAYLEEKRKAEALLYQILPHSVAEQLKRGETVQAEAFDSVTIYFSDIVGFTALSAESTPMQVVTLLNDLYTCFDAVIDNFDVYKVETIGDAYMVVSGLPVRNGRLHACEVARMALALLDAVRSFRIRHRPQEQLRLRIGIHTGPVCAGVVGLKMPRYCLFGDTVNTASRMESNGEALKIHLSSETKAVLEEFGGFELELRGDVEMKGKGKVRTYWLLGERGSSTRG
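Compound pre-incubated 30 min at room temperature on GloSensor-loaded HEK293 cells stably carrying hNpr1 and the pGS-40F cGMP biosensor. Stimulation uses hNppA at 0.1 nM final; luminescence is taken at baseline and 20 min post-agonist.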
SNCA expr inh: Primary qHTS assay for inhibitors of alpha-synuclein gene (SNCA) expression; actives 0.17% (n = 140,000); Potency, µM (top dose mostly 57.2 µM), inactives show at the top dose activity change, negative = inhibition, usual class: inhibitors; AID 1671194, 2021; HEK-293 SNCA-luciferase knock-in, luminescence, 24 h;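 note: plate controls were DMSO cells for no effect and cell-free wells for full effect; nearly all actives have a fitted effect of over 45% in size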
HEK293 viab: GF-AFC viability counterscreen for inhibitors of alpha-synuclein gene (SNCA) expression | HEK-293-SNCA-luc viability, GF-AFC fluorescence, 24 h | Potency, µM (top dose mostly 57.1 µM), inactives show top-dose activity change, negative = cytotoxicity, hits mostly cytotoxic | actives 0.12% (n = 150,000) | AID 1671193, 2021;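 note: 0% = DMSO-treated cells and -100% = medium-only wells without cells; nearly all actives have a fitted effect of over 30% in size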
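Cytotoxicity counterscreen: after 24 h compound treatment of genome-edited SNCA-luciferase HEK-293 cells, live-cell protease substrate GF-AFC read by fluorescence after 30 min; activity scaled between DMSO (0%) and medium-only (-100%), curves Hill-fitted.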
HEK293 tox: Cytotoxic Profiling in HEK 293 Cell Line of Diverse Libraries Using Quantitative High-Throughput Screening | Potency, µM (doses to about 115 µM), inactives show at the top dose activity change, negative = cytotoxicity, actives largely listed as inhibitors | actives 6.6% (n = 94,000) | HEK 293 viability, ATP luminescence (CellTiter-Glo), 48-72 h | AID 1345083, 2018; note: % is set by controls: 0 for no effect and ±100 for the full control effect; nearly all actives have a fitted effect of over 60% in size
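Viability of HEK 293 cells, plated at 250 cells/well, was judged by cellular ATP after compound treatment for 48 or 72 hr. Luminescence was imaged 10 min after CellTiter-Glo addition at room temperature.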
FLuc SDR no ATP: Firefly luciferase (FLuc-C-HiBiT) SDR gain of signal screen - without ATP; Potency, µM (doses to about 32.7 µM), for the others: at the highest dose activation (signal gain), most hits filed as activators; actives 7.8% (n = 1,300); AID 1963318, 2024; Purified FLuc-C-HiBiT, Nano-Glo HiBiT luminescence, no ATP; shares compounds with FLuc inh-1; note: nearly all actives have a fitted effect of over 55% in size
FLuc SDR ATP: Firefly luciferase (FLuc-C-HiBiT) SDR gain of signal screen - plus ATP. shares compounds with FLuc inh-1. purified FLuc-C-HiBiT + ATP, HiBiT complementation luminescence. Potency, µM (doses to about 32.7 µM), without a hit: top-dose activation (gain of signal), usual class: activators. actives 8.7% (n = 1,300);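 note: signal reports ligand binding via conformational change of the enzyme rather than luciferase catalysis; % of control where 0% means no effect; nearly all actives have a fitted effect of over 55% in size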
FLuc inh-2: Firefly luciferase (FLuc-C-HiBiT) enzymatic inhibition screen - Functional assay; Potency, µM (series often up to 32.7 µM), for inactives: top-dose activity change, negative = inhibition, most hits filed as inhibitors; actives 42% (n = 1,300); purified FLuc-C-HiBiT enzyme, luciferin luminescence; shares compounds with FLuc inh-1; AID 1963320, 2024; note: % is set by controls: 0 for no effect and ±100 for the full control effect; nearly all actives have a fitted effect of over 70% in size
The depositor's hits bear a star; i = inactive; ? = inconclusive; / = no result given; [ ] = dose if it differs, or a comment. Unless noted, calls come from the whole dose curve; as a rule, active = well fitted curve in the direction sought with a large enough effect; inconclusive = small, poorly fitted or top-dose-only effect, or another doubt; inactive = no such curve, though single readings can be large; an effect the other way counts as inactive or inconclusive. Potency is the fitted concentration of half-maximal effect.

SMILES	FLuc inh-1	NIH3T3 tox	hNpr1 antagonist	SNCA expr inh	HEK293 viab	HEK293 tox	FLuc SDR no ATP	FLuc SDR ATP	FLuc inh-2
CCOC1CCCN(c2ncnc3c2cnn3-c2ccccc2)C1 (configuration not stated)	/	/	/	/	/	/	21%	?	?
CC(=O)Nc1cccc(-c2cccc(CCOc3cnc4c(ccn4CC(=O)O)c3)c2)c1	/	/	/	/	/	/	?	?	16µM*
Cc1ccc2nc(-c3cccc(NC(=O)CSc4ccc(Cl)cc4)c3)oc2c1	/	/	/	-13%	-1%	/	31%	18%	?
COc1ccc(-n2nc(C)c([C@@H]3C=C[C@@H](NC(=O)NCc4ccccc4)C3)c2C)cc1	1.1µM*	?	8.9µM*	-69%[87.6 µM]	?	?	?	19%[49.3 µM]	6.4µM*
CCC1(N2CCN(C(=O)Nc3ccc(Cl)cc3C)CC2)CCN(C(=O)NC)C1 (configuration not stated)	i	-20%	-8%	11%	-1%	?	/	/	/
CC(=O)NCC(=O)NCC1CCN(c2cc(-c3ccc(Cl)cc3)[nH]n2)CC1	?	-27%	4%	138%	6%	-1%	/	/	/
Fc1ccc(CN2CCC3(CC2)CC(c2cccc(C(F)(F)F)c2)=NO3)cc1	i	?	?	-13%	-2%	?	/	/	/
Nc1nc2c([nH]c(=O)n2C2OC(CO)C(O)C2O)c(=O)[nH]1 (configuration not stated)	/	/	/	/	/	/	14%	8%	0%
CN(C)c1cccc(C(=O)Nc2ccc3c(N4CCOCC4)ncnc3c2)c1	13µM*	-66%	-14%	56%	-24%	?	27%	?	?
Cn1cc(CC(=O)N2CCCc3ncc(C(=O)NCc4cccc(F)c4)cc32)c2ccccc21	i	?	-15%	-27%	?	?	/	/	/
O=S(=O)(c1cccc2nsnc12)N1CCCC(c2nc(CCOCC3CC3)no2)C1 (configuration not stated)	/	-12%	/	-23%	?	-6%	/	/	/
Cc1ccc(OCc2nc(C3CCCCN3C(=O)CCCc3nc(-c4ccc(C)cc4)no3)no2)cc1 (configuration not stated)	/	?	/	?	-19%	?	/	/	/
Cc1cc(Cl)ccc1S(=O)(=O)N1C[C@@H](C(N)=O)[C@H](C2CCN(C)CC2)C1	i	4%	8%	?	8%[12.5 µM]	0%	/	/	/
CCn1c(C2CCCN(C(=O)Nc3ccc4c(c3)OCCO4)C2)nn(C)c1=O (configuration not stated)	6.3µM*	1%	-26%	75%	8%	8%	25%	18%	?
c1ccc(-c2cn3c(n2)CO[C@@H](CNC2CCOCC2)C3)cc1	i	-2%[138 µM]	1%[70.6 µM]	14%[87.6 µM]	1%[87.6 µM]	-6%[172 µM]	/	/	/
O=C(c1cc(Cl)ccc1F)N1CCC(n2cc(-c3nc(-c4ccccc4)no3)nn2)C1 (configuration not stated)	?	?	?	-25%	3%	?	/	/	/
Cc1ccc(C(=O)O)cc1Nc1nc2ccccc2n2nnnc12	/	/	/	206%	14%	/	13%	11%	?
COC[C@@H]1CN(C(=O)COc2ccc(F)cc2)C[C@H]1c1nc(C)no1	i	-6%	-2%	-6%	1%	-11%	/	/	/
Cc1ccnn1CCC(=O)N1CCOC(Cc2ccc(F)cc2)C1 (configuration not stated)	i	-10%	4%	42%	4%	-19%	/	/	/
CC(C)n1cc2cc(C(=O)Nc3ccc4c(c3)OCCO4)sc2c1	14µM*	-15%	?	25%	9%	35µM*	23%	17%	9.9µM*
COc1cccc(CC(=O)N2CCc3nn(Cc4ccccc4)c(=O)n3CC2)c1	i	-25%	-1%	-14%	8%	-27%	/	/	/
CCc1ccccc1NC(=O)c1cc2c(=O)[nH]c(C)cn2n1	13µM*	i	-5%	58%	-5%	-3%	17%	13%	?
CC1=C[C@@H](CNC(=O)c2ccc(C#N)cc2)[C@H](C(C)C)C[C@H]1Cc1nnc(-c2ccncc2)o1	i	?	?	?	-16%	?	/	/	/
O=C(c1ccc(F)cc1)N1CCn2c(nnc2C2CC2)C1	i	-22%[138 µM]	2%[70.6 µM]	-20%[87.6 µM]	5%[87.6 µM]	-1%[172 µM]	12%[49.3 µM]	9%[49.3 µM]	1%[49.3 µM]
CC(=O)N1CCNc2cc(Nc3ccc(F)cc3)ncc2C1	2.2µM*	?	?	?	-12%[87.6 µM]	?	?	?	5.7µM*
SMILES	FLuc inh-1	NIH3T3 tox	hNpr1 antagonist	SNCA expr inh	HEK293 viab	HEK293 tox	FLuc SDR no ATP	FLuc SDR ATP	FLuc inh-2
O=C(O)[C@@H]1CN(Cc2ccccc2)C[C@@H]1C(=O)N1CCc2ccccc21	i	-1%	1%	21%	2%	i	13%	9%	1%
Cc1cccc(NC(=O)N2CCc3c(c4cc(F)ccc4n3C)C2)c1	?	?	-15%	29%	-8%	?	/	/	/
COc1ccccc1Cn1c(=O)c(C(=O)NC(C)C)nc2cccnc21	/	-22%	/	-2%	-4%	?	/	/	/
CC(=O)N(C)CCc1noc(C2CN(C(=O)COc3ccccc3)C2)n1	i	3%	0%	-19%	2%	3%	/	/	/
COc1ccc(-c2ccc3ncc(Nc4cc(F)cc(N5CCOCC5)c4)n3n2)cc1OC	8.9µM*	18µM*	2%	?	?	?	19%	12%	?
COCCNC(=O)c1nc2c(o1)CCN(Cc1cc(C)cc(F)c1)CC2	i	?	-11%[70.6 µM]	14%[87.6 µM]	1%[87.6 µM]	?	/	/	/
Cc1cccc(-c2ocnc2C(=O)N2CCCOCCNC(=O)CC2)c1	i	?	3%	-8%	3%	-14%	/	/	/
O=C(NCc1ccc(Cl)cc1)C1CCN(C(=O)c2ncn3c2COC(c2ccccc2)C3)CC1 (configuration not stated)	8.9µM*	-7%	-23%	62%	-8%	-17%	14%	?	3.9µM*
COC(=O)[C@@H]1C[C@@H](NS(=O)(=O)c2ccc(C(F)(F)F)cc2)CN1C	i	-24%	3%	-5%	-10%	-11%	/	/	/
